Results published in PubChem BioAssay AID1857 (The Scripps Research Institute Molecular Screening Center, 2009).
Screen size: about 1,300 compounds; about 290 (22%) were called active.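 The calls were made as follows: active = inhibition above the mean of all tested compounds plus 3 SD (cut at about 19% in these data); inactive = the rest.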 This excerpt belongs to a sample that is enriched for actives.

test system: VIM-2 metallo-beta-lactamase (Pseudomonas aeruginosa); test: VIM-2 CCF2 hydrolysis inhibition, orthogonal readout – biochemical, FRET, epi-absorbance artifact exclusion, artefact control for selective VIM-2 inhibitor project, confirmation (AID 1857); conditions: purified VIM-2, CCF2 FRET substrate hydrolysis; at 5.6 µM; stronger effect = higher value;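 also: 0% = VIM-2 plus DMSO and 100% = no enzyme wells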

Structure (SMILES) | inhibition
Cc1cc(=O)oc2c(C)c(OCC(=O)N3CCN(Cc4ccc5c(c4)OCO5)CC3)ccc12 | -0.88% (inactive)
Cc1cc(OCc2cc(C(=O)O)oc2C)c2c3c(c(=O)oc2c1)CCCC3 | 80.6% (active)
